{"source": "the supplement of paper PMC4466140", "binders": {"B1": {"name": "unnamed (peptide)", "chain": "RTRRRPPPPPIPSTQ"}}, "test_in_all_cases": "SPOT peptide array binding signal intensity (averaged, normalized) (arbitrary units (background-subtracted, floor 0; scale differs between SH3 domains)); higher = stronger binding of the SH3 domain to the peptide", "key": {"ScBbc1": {"target": "ScBbc1", "procedure,_shortened": "(§1)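 Cellulose membranes carried synthetic 15-mer peptides with cysteines swapped for serines. These were incubated overnight at 4°C with 10 μg/ml of GST-fused SH3 domains from four yeast species in TBS-based blocking buffer. Binding signal, detected with anti-GST antibody and quantified in Genespotter, is the normalized, background-subtracted spot intensity averaged over replicates, in arbitrary units specific to each domain.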"}, "ScBem1-D1": {"target": "ScBem1-D1", "procedure,_shortened": "as §1"}, "ScBzz1-D1": {"target": "ScBzz1-D1", "procedure,_shortened": "as §1"}, "ScBzz1-D2": {"target": "ScBzz1-D2", "procedure,_shortened": "as §1"}, "ScCyk3": {"target": "ScCyk3", "procedure,_shortened": "as §1"}, "ScFus1": {"target": "ScFus1", "procedure,_shortened": "as §1"}, "ScHof1": {"target": "ScHof1", "procedure,_shortened": "as §1"}, "ScHse1": {"target": "ScHse1", "procedure,_shortened": "as §1"}, "ScLsb1": {"target": "ScLsb1", "procedure,_shortened": "as §1"}, "ScLsb2": {"target": "ScLsb2", "procedure,_shortened": "as §1"}, "ScLsb3": {"target": "ScLsb3", "procedure,_shortened": "as §1"}, "ScLsb4": {"target": "ScLsb4", "procedure,_shortened": "as §1"}, "ScMyo3": {"target": "ScMyo3", "procedure,_shortened": "as §1"}, "ScMyo5": {"target": "ScMyo5", "procedure,_shortened": "as §1"}, "ScNbp2": {"target": "ScNbp2", "procedure,_shortened": "as §1"}, "ScPex13": {"target": "ScPex13", "procedure,_shortened": "as §1"}, "ScRvs167": {"target": "ScRvs167", "procedure,_shortened": "as §1"}, "ScSho1": {"target": "ScSho1", "procedure,_shortened": "as §1"}, "ScSla1-D1-D2": {"target": "ScSla1-D1-D2", "procedure,_shortened": "as §1"}, "ScSla1-D3": {"target": "ScSla1-D3", "procedure,_shortened": "as §1"}, "SpAbp1-D1": {"target": "SpAbp1-D1", "procedure,_shortened": "as §1"}, "SpBbc1": {"target": "SpBbc1", "procedure,_shortened": "as §1"}, "SpBzz1-D1": {"target": "SpBzz1-D1", "procedure,_shortened": "as §1"}, "SpBzz1-D2": {"target": "SpBzz1-D2", "procedure,_shortened": "as §1"}, "SpCyk3": {"target": "SpCyk3", "procedure,_shortened": "as §1"}, "SpHof1": {"target": "SpHof1", "procedure,_shortened": "as §1"}, "SpHof1-2": {"target": "SpHof1-2", "procedure,_shortened": "as §1"}, "SpHof1-3": {"target": "SpHof1-3", "procedure,_shortened": "as §1"}, "SpHse1": {"target": "SpHse1", "procedure,_shortened": "as §1"}, "SpLsb1": {"target": "SpLsb1", "procedure,_shortened": "as §1"}, "SpLsb4": {"target": "SpLsb4", "procedure,_shortened": "as §1"}, "SpMyo1": {"target": "SpMyo1", "procedure,_shortened": "as §1"}, "SpNbp2": {"target": "SpNbp2", "procedure,_shortened": "as §1"}, "SpPex13": {"target": "SpPex13", "procedure,_shortened": "as §1"}, "SpRvs167": {"target": "SpRvs167", "procedure,_shortened": "as §1"}, "SpSla1-D1-D2": {"target": "SpSla1-D1-D2", "procedure,_shortened": "as §1"}, "SpSla1-D3": {"target": "SpSla1-D3", "procedure,_shortened": "as §1"}}, "data": [{"binder": "B1", "values": [{"measurement": "SPOT peptide array binding signal intensity", "setting": "ScBbc1", "value": 511}, {"measurement": "SPOT peptide array binding signal intensity", "setting": "ScBem1-D1", "value": 13.5}, {"measurement": "SPOT peptide array binding signal intensity", "setting": "ScBzz1-D1", "value": 1990}, {"measurement": "SPOT peptide array binding signal intensity", "setting": "ScBzz1-D2", "value": 258}, {"measurement": "SPOT peptide array binding signal intensity", "setting": "ScCyk3", "value": 19}, {"measurement": "SPOT peptide array binding signal intensity", "setting": "ScFus1", "value": 40.5}, {"measurement": "SPOT peptide array binding signal intensity", "setting": "ScHof1", "value": 2}, {"measurement": "SPOT peptide array binding signal intensity", "setting": "ScHse1", "value": 473}, {"measurement": "SPOT peptide array binding signal intensity", "setting": "ScLsb1", "value": 492}, {"measurement": "SPOT peptide array binding signal intensity", "setting": "ScLsb2", "value": 559}, {"measurement": "SPOT peptide array binding signal intensity", "setting": "ScLsb3", "value": 2080}, {"measurement": "SPOT peptide array binding signal intensity", "setting": "ScLsb4", "value": 258}, {"measurement": "SPOT peptide array binding signal intensity", "setting": "ScMyo3", "value": 940}, {"measurement": "SPOT peptide array binding signal intensity", "setting": "ScMyo5", "value": 1490}, {"measurement": "SPOT peptide array binding signal intensity", "setting": "ScNbp2", "value": 3190}, {"measurement": "SPOT peptide array binding signal intensity", "setting": "ScPex13", "value": 318}, {"measurement": "SPOT peptide array binding signal intensity", "setting": "ScRvs167", "value": 1430}, {"measurement": "SPOT peptide array binding signal intensity", "setting": "ScSho1", "value": 894}, {"measurement": "SPOT peptide array binding signal intensity", "setting": "ScSla1-D1-D2", "value": 3110}, {"measurement": "SPOT peptide array binding signal intensity", "setting": "ScSla1-D3", "value": 883}, {"measurement": "SPOT peptide array binding signal intensity", "setting": "SpAbp1-D1", "value": 505}, {"measurement": "SPOT peptide array binding signal intensity", "setting": "SpBbc1", "value": 85.8}, {"measurement": "SPOT peptide array binding signal intensity", "setting": "SpBzz1-D1", "value": 4250}, {"measurement": "SPOT peptide array binding signal intensity", "setting": "SpBzz1-D2", "value": 1520}, {"measurement": "SPOT peptide array binding signal intensity", "setting": "SpCyk3", "value": 1}, {"measurement": "SPOT peptide array binding signal intensity", "setting": "SpHof1", "value": 361}, {"measurement": "SPOT peptide array binding signal intensity", "setting": "SpHof1-2", "value": 53.5}, {"measurement": "SPOT peptide array binding signal intensity", "setting": "SpHof1-3", "value": 340}, {"measurement": "SPOT peptide array binding signal intensity", "setting": "SpHse1", "value": 72.2}, {"measurement": "SPOT peptide array binding signal intensity", "setting": "SpLsb1", "value": 370}, {"measurement": "SPOT peptide array binding signal intensity", "setting": "SpLsb4", "value": 1730}, {"measurement": "SPOT peptide array binding signal intensity", "setting": "SpMyo1", "value": 800}, {"measurement": "SPOT peptide array binding signal intensity", "setting": "SpNbp2", "value": 29.5}, {"measurement": "SPOT peptide array binding signal intensity", "setting": "SpPex13", "value": 26.5}, {"measurement": "SPOT peptide array binding signal intensity", "setting": "SpRvs167", "value": 1250}, {"measurement": "SPOT peptide array binding signal intensity", "setting": "SpSla1-D1-D2", "value": 907}, {"measurement": "SPOT peptide array binding signal intensity", "setting": "SpSla1-D3", "value": 2.5}]}]}
